Results published in PubChem BioAssay (NCATS).
Several values for one entry are separate records, joined by “and”; a condition that tells them apart may be missing. Equal entries are not always repeated. Inconclusive results are not listed. Some structures have more than one record in an assay (separate samples or runs), and their calls can disagree. Activity calls are given as the source filed them. Unless noted, calls follow the shape of the dose curve; as a rule, active = well fitted curve in the direction sought with a large enough effect; inconclusive = small, poorly fitted or top-dose-only effect, or another doubt; inactive = no such curve, though single readings can be large; an effect the other way counts as inactive or inconclusive.

Columns and labels:
[1] = qHTS Assay for Identifying Gametocytocidal Compounds (AID 743244);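 also: % is scaled to controls: 0 for no effect and ±100 for the full control effect; actives lower the fluorescent signal which means gametocytes are killed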; details: P. falciparum 3D7 stage III-V gametocytes, alamarBlue, 72 h; max response: stronger effect = lower value
Procedure, shortened: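 In this qHTS viability screen, late-stage 3D7 gametocytes are incubated with compound for 72 h, then with alamarBlue for 24 h; reduced resorufin fluorescence marks killing.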

[2] = qHTS profiling of the MIPE4 collection as inhibitors of Plasmodium falciparum (3D7) proliferation (AID 743344; call rule not given here;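 also: scaled between DMSO vehicle wells and 0.29 µM artemisinin as full inhibition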); details: P. falciparum 3D7 in erythrocytes, SYBR Green DNA fluorescence, 72 h; at 28.5 µM (top of the series) unless noted
Procedure, shortened: (§1)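 Erythrocytes infected with P. falciparum (0.3% parasitemia, 2.5% hematocrit) incubated with compounds 72 h at 37 C, 5% CO2. Lysis with saponin/Triton buffer containing SYBR Green I, overnight at room temperature in the dark; DNA fluorescence (485/535 nm) normalised to 0.29 uM artemisinin and DMSO.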

[3] = qHTS profiling of the MIPE4 collection as inhibitors of Plasmodium falciparum (DD2) proliferation (AID 743345; call rule not given here); details: P. falciparum Dd2 in erythrocytes, SYBR Green DNA, 72 h; at 28.5 µM (top of the series) unless noted
Procedure, shortened: as §1

[4] = qHTS profiling of the MIPE4 collection as inhibitors of Plasmodium falciparum (HB3) proliferation (AID 743347; call rule not given here;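 also: plate controls were DMSO vehicle wells for no effect and artemisinin wells for full effect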); details: P. falciparum HB3 in erythrocytes, SYBR Green DNA, 72 h; at 28.5 µM (top of the series) unless noted
Procedure, shortened: as §1

[5] = High-throughput drug toxicity screening in the BPDCN cell line Gen2.2 (AID 1224824; call rule not given here;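 also: cells exposed to compounds for 48 h before reading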); details: Gen2.2 BPDCN cells; at 45.8 µM (top of the series) unless noted
Procedure, shortened: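 CellTiter-Glo luminescence read after 48 h compound exposure at 37 C defines viability; percent activity set with DMSO as 100% and bortezomib (9.2 uM final) as 0%. 500 exponentially growing cells per well, RPMI plus 10% FBS.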

[6] = High-throughput drug toxicity screening in the BPDCN cell line Cal-1 (AID 1224825; call rule not given here); details: Cal-1 BPDCN cell viability, qHTS; at 45.8 µM (top of the series) unless noted
Procedure, shortened: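 Cal-1 cells, 500 per well in phenol-red-free RPMI with 10% FBS, exposed to compounds for 48 hours at 37C, 5% CO2. Viability read by CellTiter-Glo luminescence; percent activity normalized to DMSO (100%) and 9.2 uM bortezomib final (0%).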

[7] = qHTS assay for measurement of the activity of small molecule inhibitors on Zika virus induced Caspase-3 activity in human iPSC derived neural progenitor cells (hNPCs) (AID 1224857); also: nearly all actives have a fitted effect of over 65% in size; also: potency is read from the fitted curve at half-maximal effect
Procedure, shortened: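 In medium with heparin 2 ug/ml and cyclopamine 2 uM, hNPCs (350 cells/well) received compound for one hour and then Zika virus at 2 FFU/cell; caspase activity was measured by Caspase-Glo 3/7 luminescence 6 h post-infection.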

[8] = qHTS assay for measurement of the activity of small molecule inhibitors on Zika virus induced Caspase-3 activity in human astrocytoma cells (AID 1224859);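 also: plate controls were ZIKV-infected untreated cells for no effect and uninfected cells for full effect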
Procedure, shortened: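 A cell-based luminescent caspase-3/7 assay used SNB-19 cells infected with ZIKV (2 FFU/cell) for 6 h following 1 h compound pretreatment.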

[9] = qHTS Screen of the MIPE 4.0 Collection Against Ewings Sarcoma (RDES) (AID 1259252); also: nearly all actives have a fitted effect of over 35% in size; also: potency is read from the fitted curve at half-maximal effect
Procedure, shortened: (§2)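 Log-phase cells in RPMI with 5% FBS attached for 4 h, then received compounds as a titration for 48 h at 37C, 5% CO2. Viability was read by CellTiter-Glo luminescence and normalized to DMSO and no-cell wells.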

[10] = qHTS Screen of the MIPE 4.0 Collection Against Ewings Sarcoma (TC71) (AID 1259253); also: nearly all actives have a fitted effect of over 40% in size; also: potency is read from the fitted curve at half-maximal effect
Procedure, shortened: as §2

[11] = qHTS Screen of the MIPE 4.0 Collection Against Ewings Sarcoma (EW8) (AID 1259255); also: nearly all actives have a fitted effect of over 35% in size; also: potency is read from the fitted curve at half-maximal effect;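 as to viability: 100% = DMSO-treated cells and 0% = medium-only wells without cells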
Procedure, shortened: as §2

[12] = qHTS Screen of the MIPE 4.0 Collection Against Ewings Sarcoma (TC32) (AID 1259256); also: nearly all actives have a fitted effect of over 45% in size; also: potency is read from the fitted curve at half-maximal effect
Procedure, shortened: as §2

[13] = qHTS assay to identify small molecule inhibitors of chordoma cells - UCH-1 (AID 1259355); also: nearly all actives have a fitted effect of over 55% in size; also: potency is read from the fitted curve at half-maximal effect
Procedure, shortened: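 Cells (800/well) were seeded and left overnight at 37 C, 5% CO2, then treated with drugs at 15 concentrations plus a combination mix of auranofin, camptothecin, doxorubicin, rubitecan and topotecan. Viability after 48hr was read by CellTiter-Glo luminescence.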

[14] = qHTS assay for cell viability of HEK293 cells (AID 743288); details: ATP luminescence (CellTiter-Glo), 18 h; max response: stronger effect = lower value; also: % is scaled to controls: 0 for no effect and ±100 for the full control effect; nearly all actives have a fitted effect of over 50% in size
Procedure, shortened: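 Total intracellular ATP, measured with a luciferase-coupled reagent, indicates the number of viable HEK293 cells. Exposure to test chemicals lasts 18 h at 37 C in 1,536-well format at 2,000 cells/well.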

[15] = qHTS assay for cell viability of the p53RE-bla HCT-116 cell line (AID 743292); also: % is scaled to controls: 0 for no effect and ±100 for the full control effect; nearly all actives have a fitted effect of over 55% in size
Procedure, shortened: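 Compound-exposed HCT-116 (p53RE-bla) cells, 4,000 per well, were kept 16 h at 37 C following a 5 h preincubation. Cell number was estimated from total ATP by CellTiter-Glo luminescence read after 30 min at room temperature.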

[16] = qHTS profiling of the MIPE4 collection as inhibitors of Plasmodium falciparum (DD2) proliferation (Rep 2) (AID 743346; call rule not given here); details: P. falciparum Dd2 in erythrocytes, SYBR Green DNA, 72 h; at 28.5 µM (top of the series) unless noted
Procedure, shortened: as §1

[17] = qHTS profiling for inhibitors of Plasmodium falciparum (3D7) proliferation (AID 743322; call rule not given here;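 also: infected erythrocytes exposed to compound for 72 h before lysis; 100% = DMSO vehicle wells and 0% = 0.29 µM artemisinin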); details: P. falciparum 3D7 proliferation; at 28.7 µM (top of the series)
Procedure, shortened: as §1

[18] = qHTS profiling for inhibitors of Plasmodium falciparum (DD2) proliferation (AID 743323; call rule not given here); details: lower = more inhibition; at 28.7 µM (top of the series)
Procedure, shortened: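 1536-well qHTS; infected RBCs 0.3% parasitemia/2.5% Hct final; cpd 72 h 37 C 5% CO2; lysis buffer + SYBR Green I, o/n RT dark; FI 485/535; norm. to 0.29 uM artemisinin and DMSO, plate-stack corrected.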

Row | SMILES | max response [1] | parasite growth, % of DMSO control [2] | parasite growth remaining, % of DMSO control (lower = more inhibition) [3] | growth, % of control [4] | cell viability, % of control (lower = more cytotoxic) [5] | viability (% of control) [6] | Potency [7] | Potency [8] | Potency [9] | Potency [10] | Potency [11] | Potency [12] | Potency [13] | max response [14] | Potency [15] | parasite growth, % of control (lower = inhibition) [16] | remaining parasite growth % (stronger effect = lower value) [17] [%] | activity, percent of control [18] [%]
1 | CC(C)OC(=O)C(C(=O)OC(C)C)=C1SC=CS1 | 13.6% (inactive) | 89% | 117% | 91.6% | 159% | 94.2% | inactive | inactive | inactive | inactive | inactive | inactive | inactive |  |  |  |  | 
2 | COc1ccc2cc3[n+](cc2c1OC)CCc1cc2c(cc1-3)OCO2 |  | 5.45% | 6.26% | 4.47% | 19.2% | 7.43% | inactive | inactive | 8.33 µM (active) | 5.9 µM (active) | 11.8 µM (active) | 7.43 µM (active) | inactive | -16% (inactive) | inactive | 13.4% |  | 
3 | O=C(O)CCn1c2c(c3ccccc31)C[C@H](NS(=O)(=O)c1ccc(F)cc1)CC2 |  |  |  |  | 124% | 118% | inactive | inactive | inactive | inactive | inactive | inactive |  |  |  |  |  | 
4 | Cc1cccc(Nc2ccncc2S(=O)(=O)NC(=O)NC(C)C)c1 |  | 93.3% | 104% | 95.2% | 90.1% | 107% | inactive and 18.7 µM (active) | inactive | inactive | inactive | inactive | inactive | inactive |  |  | 125% |  | 
5 | COC(c1ccccc1)(c1ccccc1)[C@H](Oc1nc(C)cc(C)n1)C(=O)O | 8.54% (inactive) | 102% | 102% | 105% | 195% | 121% | inactive | inactive | inactive | inactive | inactive | inactive | inactive |  |  |  |  | 
6 | CN1CCCC(n2nc(Cc3ccc(Cl)cc3)c3ccccc3c2=O)CC1 (stereo unspecified) | 32.9% (inactive) | 5.72% | 14% | 2.79% | 9.12% | 7.4% | inactive | inactive | 1.05 µM (active) | 2.64 µM (active) | 8.33 µM (active) | 3.72 µM (active) | inactive |  |  |  |  | 
7 | O=S(=O)(O)CCS | -4.29% (inactive) | 87.9% | 108% | 66.6% | 25.9% | 32.1% | inactive | inactive | inactive | inactive | inactive | inactive | inactive |  |  | 78.8% |  | 
8 | CCOC(=O)[C@H](CCc1ccccc1)N[C@H]1CS[C@H](c2cccs2)CN(CC(=O)O)C1=O | 3.7% (inactive) | 5.73% | 58.9% | 6.02% | 189% | 14% | inactive | inactive | 4.18 µM (active) | 5.9 µM (active) | 5.9 µM (active) | 4.18 µM (active) | inactive |  |  |  |  | 
9 | CC(C)(Sc1cc(C(C)(C)C)c(O)c(C(C)(C)C)c1)Sc1cc(C(C)(C)C)c(O)c(C(C)(C)C)c1 |  | 23.4% | 26.6% | 19.1% | 48.3% | 45.2% | inactive | inactive | 2.96 µM (active) | 20.9 µM (active) | inactive | 9.35 µM (active) | inactive |  |  | 24.6% |  | 
10 | CCn1cc(C(=O)O)c(=O)c2cc(F)c(N3CCNCC3)nc21 |  | 35.6% | 56.4% | 56.4% | 194% | 114% | inactive | inactive | inactive | inactive | inactive | inactive | inactive |  |  | 53.9% |  | 
11 | CO[C@@]12[C@H](COC(N)=O)C3=C(C(=O)C(C)=C(N)C3=O)N1C[C@@H]1N[C@@H]12 |  | 6.13% | 7.06% | 2.97% | 2.55% | 2.42% | inactive | inactive | 0.0332 µM (active) | 0.0418 µM (active) | 0.0662 µM (active) | 0.0037 µM (active) | 17.8 µM (active) |  |  | 6.98% |  | 
12 | C[C@@H]1CN(c2c(F)c(N)c3c(=O)c(C(=O)O)cn(C4CC4)c3c2F)C[C@H](C)N1 | 13.9% (inactive) | 55.7% [at 9.64 µM] | 83% [at 9.64 µM] | 72.3% [at 9.64 µM] | 89.9% [at 23.2 µM] | 107% [at 23.2 µM] | inactive | inactive | inactive | inactive | inactive | inactive | inactive |  |  | 34.1% [at 9.64 µM] |  | 
13 | COc1ncnc(NS(=O)(=O)c2ccc(N)cc2)c1OC | -8.03% (inactive) | 170% | 105% | 747% | 106% | 96.2% | inactive | inactive | inactive | inactive | inactive | inactive | inactive |  |  | 99.5% | 82.4 | 85.3
14 | CC(C)Cn1cnc2c(N)nc3ccccc3c21 |  | 43.4% | 74.5% | 58.5% | 11.8% | 3.23% | inactive | inactive | 16.6 µM (active) | 18.7 µM (active) | 7.43 µM (active) | 18.7 µM (active) | inactive |  |  | 32.3% |  | 
15 | NC(=O)N1c2ccccc2CC(=O)c2ccccc21 | 34.3% (inactive) | 92.2% | 96.7% | 102% | 104% | 112% | inactive | inactive | inactive | inactive | inactive | inactive | inactive |  |  | 187% |  | 
16 | CCCc1nc(C)c2c(=O)[nH]c(-c3cc(S(=O)(=O)N4CCN(CC)CC4)ccc3OCC)nn12 | 1.11% (inactive) | 6.01% | 12.3% | 9.8% | 5.18% | 4.45% | inactive | inactive | 7.43 µM (active) | 8.33 µM (active) | 3.72 µM (active) | 9.35 µM (active) | inactive |  |  |  |  | 
